High-throughput results (PubChem BioAssay)
STAT3 blocker: IL-6 driven STAT3 reporter inhibitors, primary screen, U3A cells, luciferase, luminescence, MLSCN library. 0.89% of 190,000 active. IL-6 STAT3-luciferase reporter; host cell line lacks STAT1. AID 862, 2007. inhibition, % at 5.5 µM;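 active = inhibition above the mean inhibition across all screened compounds plus 3 SD, cut at about 44% in these data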;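 note: 0% = DMSO only wells and 100% = 100 µM nifuroxazide control wells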
C8 TRAIL sens: viability loss with TRAIL in NB7+C8 cells, primary screen, TRAIL sensitizer project, cell-based, ATPlite luminescence | inhibition (viability loss, TRAIL sensitization), % at 10 µM | 1% of 360,000 active | AID 624354, 2012;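 active = compounds causing at least 50% loss of cell viability in the single-dose screen, relative to plate controls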
HSP90 refold inh: HSP90 inhibitors, primary screen, cell lysate, luminescence. Heat shock protein HSP 90 (rabbit reticulocyte lysate; luciferase refolding). Rabbit reticulocyte lysate, luciferase refolding luminescence, 3 h. inhibition, % at 5.6 µM. 0.91% of 290,000 active. AID 1789, 2009;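 active = inhibition above the screen-wide mean plus 3 SD, computed separately per campaign, cut at about 16% in these data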;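 note: 0% = DMSO wells and 100% = 60 µM geldanamycin wells; inhibitors lower the luminescence because luciferase stays unfolded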
PPC-1+TRAIL kill: compounds killing PPC-1 cancer cells with TRAIL present, primary screen, TRAIL potentiator project, ATPLite luminescence, uHTS | PPC-1 cells + TRAIL, ATPLite viability luminescence | cell killing (% activity), % at 4 µM or 5 µM | 0.41% of 220,000 active;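 active = cell killing above 50% in the first pass at 4 µM, then a duplicate retest at 5 µM averaging 50% or more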;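 note: plate controls were cells with TRAIL plus DMSO for no effect and medium-only wells lacking cells for full effect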
STAT1 blocker: STAT1 signaling inhibitors, primary screen, cell-based, HTS, luciferase reporter. NIH 3T3 STAT1-luciferase reporter, IFN-gamma, luminescence. inhibition, % at 5.5 µM. 0.35% of 200,000 active;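 active = inhibition above a set limit, the mean inhibition across all tested compounds plus 3 SD, cut at about 34% in these data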;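 note: 0% = IFN-gamma with DMSO and 100% = IFN-gamma with 300 µM nifuroxazide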
HSF1 inhib: HSF1 inhibitors in luciferase reporter cells, primary screen, cell-based, NIH3T3, luminescence; NIH3T3-HGL HSE-luciferase, MG132-induced, luminescence 8 h; stronger effect = lower value; activity change, negative = inhibition, % at 7.5 µM (by protocol); 0.77% of 300,000 active; AID 2098, 2009;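 active = more than half of replicate wells show activity change below -50%, luminescence cut by over half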;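 note: luciferase reports HSF-1 transcriptional activity via heat shock element; 0% = median of DMSO wells and -100% = zero luminescence signal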
HSP90 inh confirm: HSP90 inhibitors, confirmation, cell lysate, luminescence | shares compounds with HSP90 refold inh | rabbit reticulocyte lysate, luciferase refolding luminescence, 3 h | inhibition, % at 5.9 µM | 64% of 2,300 active; in the data active = inhibition above about 18%;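 note: 0% = vehicle wells and 100% = reference inhibitor wells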
FLuc counter: firefly luciferase inhibitors, HSP90 counter-screen, confirmation, artefact control for HSP90 inhibitor project, biochemical, luminescence, triplicate; shares compounds with HSP90 refold inh; purified native firefly luciferase; inhibition, % at 5.9 µM; 48% of 2,300 active; AID 1847, 2009;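 active = inhibition above the mean inhibition of all tested sample wells plus 3 SD, cut at about 10% in these data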;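 note: 0% = DMSO with luciferase and 100% = wells lacking luciferase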
Target sequence (P08659 whole entry, looked up): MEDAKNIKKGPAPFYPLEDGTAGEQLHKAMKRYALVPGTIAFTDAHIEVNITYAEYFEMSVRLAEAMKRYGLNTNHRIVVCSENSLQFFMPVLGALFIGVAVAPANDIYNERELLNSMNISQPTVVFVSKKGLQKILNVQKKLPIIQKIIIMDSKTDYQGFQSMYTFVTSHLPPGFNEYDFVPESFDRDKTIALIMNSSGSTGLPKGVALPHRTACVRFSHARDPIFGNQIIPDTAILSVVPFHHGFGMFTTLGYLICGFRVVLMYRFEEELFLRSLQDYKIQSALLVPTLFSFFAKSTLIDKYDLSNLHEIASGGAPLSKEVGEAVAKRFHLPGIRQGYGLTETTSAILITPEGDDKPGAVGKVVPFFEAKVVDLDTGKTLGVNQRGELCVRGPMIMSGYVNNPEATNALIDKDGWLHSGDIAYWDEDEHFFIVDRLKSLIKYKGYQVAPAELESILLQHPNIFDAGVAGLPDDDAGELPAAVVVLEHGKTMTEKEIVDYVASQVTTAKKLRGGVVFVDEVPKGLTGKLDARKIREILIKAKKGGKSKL
Active calls of the source: *; ? = inconclusive; . = no result shown. Hits are enriched below; roughly 2.4% of the tested compounds scored in any of these assays.

SMILES | STAT3 blocker | C8 TRAIL sens | HSP90 refold inh | PPC-1+TRAIL kill | STAT1 blocker | HSF1 inhib | HSP90 inh confirm | FLuc counter
COc1cccc(-c2cc3nc4c(c(NCC(C)(C)CN(C)C)n3n2)CCCC4)c1 | -8.5 | 11.8 | 45.5* | . | -44.8 | ? | 44.1* | 2.9
COc1ccc(-c2csc(NC(=O)c3ccccc3F)n2)cc1 | . | 4.8 | 33.5* | . | . | 4.4 | -11.4 | -31.9
COc1ccc(NC(=O)c2cc(-c3cc(F)ccc3OC(C)C)n[nH]2)cc1OC | . | -9.5 | . | . | . | . | . | .
NC(=S)N/N=C/c1ccc(C23CC4CC(CC(C4)C2)C3)cc1 | . | . | 23.6* | . | . | 0.8 | 8.2 | -31.8
COc1cc(C2NC(=O)NC(c3ccccc3)=C2C(C)=O)c(Br)c(Br)c1O (stereo not given) | . | -1.0 | 17.9* | . | . | 3.9 | -0.5 | -2.3
CCCCCCCCSC1=CC(=O)C(OC)=C(OC)C1=O | . | 7.0 | . | . | . | . | . | .
COc1ccc(S(=O)(=O)N2CCCC(C(=O)N3CCN(Cc4ccccc4)CC3)C2)cc1Cl (stereo not given) | . | 3.5 | . | . | . | . | . | .
COc1cc(OC)cc(C(=O)Nc2cccc(-c3ccc(N4CCOCC4)nn3)c2)c1 | . | 45.9 | . | . | . | 5.4 | . | .
COc1cc(NC(=O)c2cccc3c(-c4cnn(C)c4)coc23)cc(OC)c1OC | . | 26.1 | . | . | . | . | . | .
CCN1/C(=C\C(=S)Nc2ccccc2)Sc2ccccc21 | -3.7 | 19.4 | -3.4 | . | -49.9 | -0.7 | . | .
COc1ccc(C(=O)Nn2c(SCC(=O)N3CCC(C)CC3)nc3ccccc3c2=O)cc1 | 88.3* | 52.4* | 73.4* | 49.3 | 63.9* | -65.6* | 71.2* | 67.4*
CCN1CCN(CCOc2ccc(Cl)cc2)CC1 | 10.5 | -1.0 | 1.8 | 3.0 | -16.3 | 3.6 | . | .
O=c1oc2ccc(Cl)cc2nc1/C=C(\O)c1ccco1 | . | 14.3 | 82.5* | 11.9 | . | 5.3 | 78.7* | -5.5
CC(=O)Oc1ccc(Nc2ccccc2)cc1 | 19.1 | -8.1 | 30.7* | 7.9 | -3.6 | -23.6 | 56.5* | -13.5
O=C(N/N=C/c1ccc([N+](=O)[O-])o1)c1cc(-c2cccc(Br)c2)nc2ccccc12 | 2.5 | 26.6 | 2.8 | 3.9 | 3.6 | 49.2 | . | .
CCC(CO)Nc1ncnc2c1cnn2-c1ccc(OC)cc1 (stereo not given) | 6.3 | 33.1 | 8.4 | 20.3 | -51.9 | 3.3 | . | .
O=C(Nc1ccc(CN2CCOCC2)cc1)c1ccc(Cl)cc1 | . | 12.2 | -1.4 | . | . | 15.1 | . | .
O=C(C1CCCN(S(=O)(=O)Cc2ccccc2)C1)N1CCCCC1 (stereo not given) | 11.2 | -5.9 | 25.4* | 18.5 | 5.0 | -2.0 | -4.2 | -10.0
C[C@H](NC(=O)c1ncn2c1C(=O)NC[C@H]2C)C(=O)OC(C)(C)C | . | -6.0 | . | . | . | . | . | .
Cc1nn(C)cc1C(=O)Nc1ccc2c(c1)OCCO2 | . | -12.7 | 18.6* | . | . | -6.7 | 20.8* | 9.0
CCOc1ccc(OCc2cccc(C(=O)N/N=C/c3cccnc3)c2)cc1 | 95.5* | 44.6 | 31.1* | 41.2 | 62.3* | ? | 23.2* | -4.0
O=c1cc(-c2cccc([N+](=O)[O-])c2)[nH][nH]1 | -4.7 | -0.1 | 23.8* | 21.4 | -1.4 | -0.2 | 0.4 | -3.0
O=C(O)CCC(=O)Nc1ccc(N=Nc2ccccc2)cc1 | 2.3 | -1.9 | -2.0 | 25.0 | -9.1 | 1.6 | . | .
Cc1ccc(NC(=S)c2nc3ccccc3[nH]2)cc1 | 36.6 | 77.1* | 19.3* | 44.6 | -21.4 | -15.7 | 23.2* | 7.2
COc1ccc(F)cc1CSc1nnnn1-c1ccc(O)cc1 | . | 4.9 | -2.9 | . | . | -19.0 | . | .
SMILES | STAT3 blocker | C8 TRAIL sens | HSP90 refold inh | PPC-1+TRAIL kill | STAT1 blocker | HSF1 inhib | HSP90 inh confirm | FLuc counter
Cc1nc(NC(=O)c2ccccc2)sc1-c1csc(NCCc2ccccc2)n1 | 15.8 | 2.9 | 41.8* | -5.8 | 0.7 | 10.7 | 19.3* | -7.1
Cc1ccc(OCCNC(=O)[C@H]2O[C@@H](n3cnc4c(N)ncnc43)[C@H](O)[C@@H]2O)cc1C | . | 19.2 | . | . | . | . | . | .
CCOC(=O)C1CCCN(CCC(=O)Nc2cc(C)cc(C)c2)C1 (stereo not given) | -1.3 | -3.7 | 0.5 | -3.9 | -3.4 | 0.7 | . | .
O=C(CCNC(=O)C1CCN(S(=O)(=O)c2ccc(F)cc2)CC1)NCc1ccccn1 | . | -0.5 | . | . | . | . | . | .
Cc1ccc(S(=O)(=O)/N=C2\C=C(Nc3cccc(C(=O)O)c3)C(=O)c3ccccc32)c(C)c1 | . | 38.5 | 92.1* | . | . | 7.1 | 90.4* | -17.1
CCOc1ccc(Nc2nc(N)c3ccccc3n2)cc1 | . | 86.1* | 59.7* | . | . | -19.1 | 74.2* | 61.0*
Cc1ccc2nsnc2c1NC(=O)c1sc2ccccc2c1Cl | 8.9 | 11.4 | -4.3 | 7.4 | 1.4 | -4.0 | . | .
CCCSc1ccc2nc(-c3ccccc3)cn2c1 | 103.0* | 92.0* | 45.8* | 84.6* | 78.6* | -16.2 | 90.2* | 82.9*
O=C1C(Nc2ccccc2)=C/C(=N/S(=O)(=O)c2cccs2)c2ccccc21 | -41.4 | 96.5* | 37.4* | 22.5 | -3.5 | -94.3* | 94.4* | 2.5
COc1ccc(C(=O)Nn2c(SCc3cccc([N+](=O)[O-])c3)nc3ccccc3c2=O)cc1 | 7.1 | 28.8 | 44.4* | 33.7 | -48.8 | -47.7 | 49.9* | 42.0*
CC(=O)OC[C@@H]1CN(Cc2cccc(C(F)(F)F)c2)C[C@H](n2cnc3c(NCc4ccco4)ncnc32)O1 | . | -3.5 | . | . | . | . | . | .
CC(C)CC(=O)Nc1nc2ccc(S(C)(=O)=O)cc2s1 | 12.1 | -1.8 | 29.9* | 9.1 | -22.8 | 6.4 | -0.9 | -17.8
COC(=O)C1=C(CN2CCCc3ccccc32)NC(=O)NC1c1ccc(F)cc1 (stereo not given) | 90.9* | 14.1 | 46.4* | -9.4 | 59.5* | -70.7* | 14.9 | -9.9
Cc1c(C(=O)O)cccc1-c1ccc(/C=N/n2cnnc2)o1 | . | -0.7 | 18.3* | . | . | 2.1 | 19.6* | 7.6
COc1ccccc1-c1cc(C(F)(F)F)nc(S(=O)(=O)CCCC(=O)O)n1 | 8.3 | -16.5 | 5.7 | 12.9 | 29.6 | 30.9 | . | .
